Molecules are shown by their SMILES. The panel holds about 83,000 compounds, 20% with a hit somewhere; the sample as a whole holds those more often.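 Interpretation: 100, growth as untreated; towards 0, rising growth inhibition; 0, no net growth; 0 to -100, cell death. Compounds scoring below 10 were considered active.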 Values without a mark were called inactive. The source made the active and inactive calls.

Holding throughout (test): NCI-60 one-dose screen, 48 h (100 = growth as untreated, 0 = no growth, -100 = all killed)
Holding throughout (details): 10 µM unless noted

Experiment [1] has as its system NCI-H23 lung.
For experiment [2], the system named is NCI-H226 lung.
The test system of experiment [3] is NCI-H322M lung.
Experiment [4] has as its system HOP-62 NSCLC.
For experiment [5], the system named is NCI-H460 lung.
In experiment [6] the test system is HOP-92 NSCLC.
The subject of experiment [7] is NCI-H522 lung.
For experiment [8], the system named is A549/ATCC NSCLC.
For experiment [9], the system named is 786-0 renal.
Experiment [10] deals with COLO 205 colon.
In experiment [11] the test system is DU-145 prostate.
In experiment [12] the test system is K-562 leukemia.
The subject of experiment [13] is MALME-3M melanoma.
For experiment [14], the system named is MDA-MB-231 breast.
For experiment [15], the system named is RXF 393 renal.
In experiment [16] the test system is SF-268 CNS.
Experiment [17] has as its system SF-539 CNS.
Experiment [18] deals with UACC-257 melanoma.
Experiment [19] deals with M14 melanoma.

On to `Nc1nc(N)c2cc(Sc3ccc(Cl)cc3)ccc2n1`, for which the growth in experiment [1] is 33.6%; in [2] it was 48.9%; in experiment [3], 27.7%; in [4], 53.1%; in experiment [5], 13.4%; in experiment [6], 6.59% (active). In addition, the growth is 21% in [7]; 15.2% in [8]; 28% in experiment [9]; -45.6% (active) in experiment [10]; 29.7% in experiment [11]; 4.88% (active) in experiment [12]. Moreover, the growth is 56.7% in experiment [13]; 31.3% in [14]; 42.4% in experiment [15]; 31.1% in experiment [16]; 35% in experiment [17]; 40.1% in experiment [18]. In addition, the growth in experiment [19] is 27.8%.
Regarding `Fc1cnccc1-c1nc2ccc3[nH]ncc3c2c2c1CCCC2`, the growth was 31.9% in [1]; 30% in [2]; 29.5% in experiment [3]; 21% in experiment [4]; 25.8% in [5]; 40.7% in [6]. In addition, the growth was 18.8% in [7]; 14.6% in experiment [8]; 28.1% in experiment [9]; 17.6% in [10]; 24.1% in [11]; 30.9% in experiment [12]. Further, the growth in [13] was 44.2%; in experiment [14], 51.2%; in experiment [15], -23.9% (active); in experiment [16], 31.9%; in experiment [17], 5.76% (active); in experiment [18], 63%. The growth in experiment [19] is 26%.
In the case of `COc1cc(NCCCCC(C)N)c2nccc(C)c2c1` (configuration not stated), the growth in experiment [1] is 89.3%; in [2], 93.2%; in experiment [3], 79.8%; in [4] it was 78.3%; in experiment [5], 95.3%; in experiment [6], 46.5%. Further, the growth is 90.7% in experiment [7]; 101% in experiment [8]; 83.7% in experiment [9]; 37% in experiment [10]; 111% in [11]; 80.4% in experiment [12]. The growth was 98% in experiment [13]; 62.9% in experiment [14]; 89.8% in experiment [15]; 100% in [16]; 83.9% in [17]; 107% in [18]. Besides, the growth in experiment [19] is 95.4%.
As to `OC(c1cc(-c2ccc(C(F)(F)F)cc2)nc(-c2ccc(C(F)(F)F)cc2)c1)C1CCCCN1` (configuration not stated), the growth in [1] was -60.2% (active); in experiment [2], -71.2% (active); in [3] it was -79.5% (active); in experiment [4] it was -86.9% (active); in experiment [5], -67.7% (active); in experiment [6] it was -81.9% (active). For the same compound, the growth was -78.7% (active) in experiment [7]; -84.4% (active) in experiment [8]; -75.4% (active) in experiment [9]; -79.6% (active) in experiment [10]; -94.9% (active) in experiment [11]; -73.6% (active) in experiment [12]. Besides, the growth in [13] was -64.7% (active); in experiment [14], -71% (active); in experiment [15] it was -86% (active); in experiment [16], -83.9% (active); in experiment [17] it was -77.3% (active); in experiment [18] it was -76% (active). For the same compound, the growth in experiment [19] was -80.1% (active).
In the case of `C=C(CN1CC=CCC1)[C@@H]1CC[C@]2(C(=O)OC)CC[C@]3(C)[C@H](CC[C@@H]4[C@@]5(C)CC[C@H](OC(C)=O)C(C)(C)[C@@H]5CC[C@]43C)[C@@H]12`, the growth in [1] is 95.5%; in [2], 95.1%; in experiment [3], 104%; in experiment [4] it was 106%; in experiment [5], 97.8%; in experiment [6] it was 71.2%. Moreover, the growth in experiment [7] is 84%; in experiment [8] it was 100%; in experiment [9], 109%; in experiment [10], 77.6%; in [11], 107%; in experiment [12] it was 57.9%. In addition, the growth in experiment [13] is 92.9%; in [14], 99.2%; in experiment [15], 101%; in experiment [16], 92.5%; in experiment [17], 93.3%; in experiment [18], 91.9%. Also, the growth in [19] is 86.1%.
As to `Cc1cc(NC(=O)C2c3ccccc3C(=O)N(CC(C)C)C2c2cccs2)no1` (configuration not stated), the growth in experiment [1] was 47.6%; in [2], 103%; in experiment [3] it was 107%; in [4], 43.8%; in experiment [5], 69.1%; in [6], -0.868% (active). Also, the growth in experiment [7] is -66.5% (active); in experiment [8] it was 35.3%; in [9] it was -32.6% (active); in experiment [10], -83.9% (active); in [11], -9.63% (active); in experiment [12] it was 3.46% (active). For the same compound, the growth was -62.1% (active) in experiment [13]; -14.2% (active) in experiment [14]; -88.3% (active) in experiment [15]; 27.8% in [16]; 18.2% in experiment [17]; -8.81% (active) in experiment [18]. In experiment [19], the growth is 1% (active).
For `OC(c1cc2c(Cl)cc(Cl)cc2c2cc(C(F)(F)F)ccc12)C1CCCCN1` (configuration not stated), the growth is -77.5% (active) in experiment [1]; -66% (active) in experiment [2]; -69.7% (active) in experiment [3]; -90% (active) in experiment [4]; -73.6% (active) in experiment [5]; -88.8% (active) in experiment [6]. For the same compound, the growth is -83.9% (active) in experiment [7]; -80.9% (active) in [8]; -67.6% (active) in experiment [9]; -88.3% (active) in [10]; -94.5% (active) in [11]; -75.5% (active) in [12]. For the same compound, the growth in experiment [13] is -44% (active); in experiment [14], -73% (active); in [15], -90.9% (active); in experiment [16], -82.9% (active); in experiment [17] it was -81.5% (active); in experiment [18] it was -67.1% (active). In experiment [19], the growth was -82.3% (active).
Regarding `CCCN(CCC)CC(O)COc1ccccc1C(=O)Nc1ccccc1` (configuration not stated), the growth was 90.9% in experiment [1]; 78.9% in [2]; 119% in experiment [3]; 66.5% in experiment [4]; 97.6% in experiment [5]; 84.2% in experiment [6]. Further, the growth in experiment [7] is 55.8%; in [8], 40.4%; in experiment [9], 88%; in [10], 46.1%; in [11], 96.8%; in [12], 22.3%. Further, the growth is 62% in experiment [13]; 96.5% in experiment [14]; 52.5% in experiment [15]; 73.8% in experiment [16]; 77.3% in experiment [17]; 61.5% in experiment [18]. Also, the growth in experiment [19] was 69.3%.
